Sampled rows, rich in hits. Any-hit rate of the full collection: about 4.8%.
AI-2 QS modul – modulates the Vibrio harveyi AI-2 quorum sensing system; Vibrio harveyi JMH597 AI-2 luminescence/OD600 ratio, 9 h; hits give low values; strain lacks LuxN and CqsS sensors; 0 = neutral-control median; AID 2094; activity change, % at 7.5 µM; 0.4% of 300,000 active; in the data active means activity change below about -75%, passing the limit was not always enough; inconclusive means no clear call, values can overlap the other calls;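 further: luminescence divided by OD600 gain over 9 h not by final OD600 alone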
ALR H2O2 inh – blocks human ALR sulfhydryl oxidase activity; purified ALR, DTT oxidation, H2O2 HRP-luminol luminescence; AID 485317; inhibition, % (test concentration not listed); 3.8% of 290,000 active; P55789;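 active means mean replicate inhibition above about 79%, with every replicate also reaching it, limit read from the data; inconclusive means only one of the two criteria met; inactive means mean below limit and not every replicate reaching it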
Target sequence (P55789 whole entry, looked up): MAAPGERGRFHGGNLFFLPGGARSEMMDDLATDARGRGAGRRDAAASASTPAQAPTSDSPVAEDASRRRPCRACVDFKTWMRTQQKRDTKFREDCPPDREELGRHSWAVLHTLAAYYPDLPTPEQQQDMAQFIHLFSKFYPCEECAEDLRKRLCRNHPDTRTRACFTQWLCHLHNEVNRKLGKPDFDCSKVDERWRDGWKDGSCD
HIF activator – HIF pathway transcriptional activation. U2OS HRE-luciferase reporter, luminescence; normalized: DMSO 0%, desferrioxamine 100%. activation, % at 7.5 µM (by protocol). 0.32% of 300,000 active. AID 1910;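 active means mean activation of at least 10% of the iron chelator positive control signal, with at least half of replicates also reaching 10%; inconclusive means mean and replicate majority disagree about reaching 10%; inactive means mean and most replicates under 10%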
SUMO Mot1 rescue – blocks SUMOylation pathway, rescuing yeast Mot1-301 growth | growth rescue, % at 18.8 µM | 1% of 320,000 active | S. cerevisiae Mot1-301 growth rescue, ATP luminescence, 38.5C; percent above DMSO median, 100 means doubled;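 active means every valid replicate shows activation above 250% relative to neutral control wells; inactive means the rest, any valid replicate at or below 250%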;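 further: OY570 slx delta 5 strain wells were the positive control but not used for scaling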
* marks the source's active call; other numbers are inactive results; ? = inconclusive; nt = not tested or not shown; + = active, no number.

SMILES	AI-2 QS modul	ALR H2O2 inh	HIF activator	SUMO Mot1 rescue
Cc1ccccc1CS(=O)(=O)c1ccc(C(=O)N2CCC(C)CC2)cc1[N+](=O)[O-]	20	97*	0	2
CC(=O)Nc1ccc(N2C(=O)CSC2c2ccccc2[N+](=O)[O-])cc1 (stereo unspecified)	25	98*	-1	-28
Cc1cc2nc(-c3cccnc3SCC(=O)NCc3ccco3)[nH]c2cc1C	52	99*	1	-19
Cc1cccc(NC(=O)CNC(=O)c2sc3ccccc3c2Cl)n1	0	0	2	-1
CCN(CC)S(=O)(=O)c1ccc(S(=O)(=O)N(CC(=O)Nc2ccccc2)CC2CCCO2)cc1 (stereo unspecified)	23	98*	0	18
COc1cc(/C=C/C(=O)OCC(=O)Nc2cccc(F)c2)ccc1O	nt	nt	nt	-3
Cc1cccc2sc(NNC(=O)C3COc4ccccc4O3)nc12 (stereo unspecified)	14	100*	0	6
Cc1ccc(OCCNC(=O)C(C)SCC(=O)Nc2ccc(F)cc2)cc1 (stereo unspecified)	nt	3	nt	-2
CCOc1ccc(C(=O)/C=C/c2ccc(OC)c(OC)c2)cc1	6	97*	1	8
Cc1csc(NC(=O)CSc2nnc(-c3cc(C)on3)o2)n1	6	94*	0	-10
COc1ccc(CC(=O)NNC(=S)NCC2CC2)cc1OC	3	28	30*	84
COC(=O)c1ccc(NC(=O)c2cccc(Cl)c2)o1	7	93*	1	nt
COc1cc(Br)c(CNc2cc(C)ccc2C)cc1OC	22	nt	1	-2
Cc1ccc(-n2c([C@@H]3C[C@H]3c3ccccc3)n[nH]c2=S)cc1	14	85*	0	7
O=C(CN1C(=O)c2ccccc2C1=O)Nc1cccc(O)c1	?	8	-2	6
COc1ccc(OCCSc2nc3ccccc3n2CCC(=O)O)cc1	18	0	1	10
COc1ccc(C(C)=O)cc1CSc1ccc(S(=O)(=O)N2CCCCC2)cn1	nt	7	nt	5
C/C(=N\NC(=O)c1cc(Br)ccc1O)c1ccccn1	14	85*	-1	6
CC(=O)/C=N/Nc1ccccc1	4	-6	0	24
CN(CC(=O)Nc1ccccc1Cl)C(=O)Cn1cc(C(F)(F)F)ccc1=O	nt	nt	nt	6
C=CCN1C(=O)CSC1=Nc1ccc(NC(C)=O)cc1	15	-4	-1	-17
O=C(CN1CCCc2ccccc21)N/N=C/c1c(O)ccc2ccccc12	10	-13	16*	-1
O=c1oc2ccccc2n1CSC1=NCCS1	2	99*	0	5
Cc1c(CCC(=O)NCCC(=O)O)c(=O)oc2c(C)c3oc4c(c3cc12)CCCC4	3	98*	0	223
O=C(CNCc1ccccc1Cl)Nc1ccccc1N1CCCCC1	19	4	0	77
SMILES	AI-2 QS modul	ALR H2O2 inh	HIF activator	SUMO Mot1 rescue
Nc1ncnc(Nc2cccc(F)c2)n1	5	-5	0	2
O=C1OCCC1Sc1nc2ccccc2s1 (stereo unspecified)	16	98*	0	-9
CCCNC(=O)c1cc(-c2ccco2)on1	-5	3	16*	0
O=C(N/N=C/c1c[nH]c2ccccc12)c1ccc(O)c(O)c1	16	99*	-24	4
O=C(CSc1ccc2nnc(-c3ccccn3)n2n1)Nc1ccc(F)cc1F	18	-11	0	-7
Cc1ccc(CNCC(=O)Nc2ccc(N3CCOCC3)cc2)cc1	5	99*	0	19
CCCc1c(O)nc(SCCN(CC)CC)n(C(=O)c2ccccc2)c1=O	6	98*	-1	1
Cc1cc(NC(=O)CSc2nc(CCC3CCCC3)nc3ccccc23)no1	-20	97*	0	-3
CCNCC(=O)N1c2ccccc2CCc2ccc(NC(=O)OCC)cc21	21	-32	0	293*
CCN(CC)CCCN(C(=O)c1cccc(C)c1)c1nc(-c2ccc(OC)cc2)cs1	-7	96*	0	-15
CSc1ccc(/C=C/C(=O)c2ccc(NC(=O)C(C)C)cc2)cc1	20	5	0	-16
CN1/C(=C\C=C2/SC(=S)N(CC(=O)O)C2=O)C(C)(C)c2ccccc21	-6	98*	-1	-9
Cc1cc(NC(=O)CSCC(=O)N2CCN(c3ccccc3)CC2)no1	nt	99*	nt	-4
CC(=O)Nc1ccc(S(=O)(=O)NC2(C(F)(F)F)NC(=O)N(c3ccc(C)cc3)C2=O)cc1 (stereo unspecified)	26	-18	0	-2
Cc1cccc(-n2c(O)c(/C=N/NC(=O)c3ccccc3Cl)c3ccccc3c2=O)n1	27	96*	0	-16
COc1ccc(N2CC(C(=O)Nc3ccc(S(=O)(=O)Nc4nccs4)cc3)CC2=O)c(OC)c1 (stereo unspecified)	nt	-1	nt	2
N#Cc1ccccc1NC(=O)COC(=O)/C=C/c1ccc(S(=O)(=O)N2CCOCC2)cc1	nt	41	nt	-4
COc1ccc(N(C(=O)c2ccncc2)S(=O)(=O)c2ccccc2)cc1	11	7	0	38
CCN1C(=O)[C@H]2[C@@H](c3ccc(-c4ccc(F)cc4)cc3)N3CCCC[C@@]3(C(=O)OC)[C@H]2C1=O	13	nt	0	26
COc1ccc(/C=N/Nc2nc(Nc3ccccc3)nc(N3CCCCC3)n2)cc1OC	23	98*	4	4
CC(=O)N1CCN=C1SCc1cccc(Cl)c1	-13	100*	-2	-9
CC1(CCC(=O)N2CCCC(N3CCN(c4cccc(C(F)(F)F)c4)CC3)C2)CC1 (stereo unspecified)	7	-16	0	2
CCC(C)(C)c1ccc(Oc2cccc(C(=O)O)c2)cc1	54	39	1	4
CN(c1ccccc1C(=O)N1CCCC1)S(C)(=O)=O	37	-12	0	-17
CCN(CC)S(=O)(=O)c1ccc(N/N=C(\C)c2ccncc2)nc1	7	-1	-1	-7
SMILES	AI-2 QS modul	ALR H2O2 inh	HIF activator	SUMO Mot1 rescue
CCOc1ccc(NC(=O)c2cccc(-n3cccc3)c2)cc1S(=O)(=O)N1CCOCC1	nt	nt	nt	8
Cc1cc2nc3ccc(=[N+](C)C)cc-3sc2cc1N	-33	nt	-3	nt
O=C(CSc1nnc(-c2ccco2)o1)c1ccccc1	7	99*	0	-3
Cc1ccc(C(=O)Nc2ccccc2N2CCCC2)cc1	18	99*	1	-8
CCOc1cc(/C=N\NC(=O)c2c(C)nc3ccccn23)ccc1O	20	89*	0	-9
OCCCNC(=S)Nc1ccc(Nc2ccccc2)cc1	27	99*	-1	7
CCOC(=O)NC(=O)/C(C#N)=N\Nc1cccc(OC)c1	10	98*	0	211
O=C(/C=C/C(=O)N1CCc2ccccc2C1)N1CCc2ccccc2C1	14	85*	2	3
NS(=O)(=O)c1ccc(N/N=C/c2ccc(C(=O)O)cc2)c([N+](=O)[O-])c1	16	-5	0	-7
Cc1cc(C)nc(SCc2cc(=O)c(OC(=O)c3ccco3)co2)n1	9	21	0	8
O=C(O)CNC(=S)N(Cc1ccccc1F)C1CCCCC1	-1	-12	-1	+
